Reference: PubChem BioAssay (NCI)
Compounds without any hit were thinned out: in the full panel of roughly 83,000, 20% have a hit.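 For each line, cells grew in 96-well plates with the test compound present at a single concentration for 48 hours.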 Values without a mark were called inactive. Calls of active or inactive are those of the source. The calls were made as follows: active = growth percent below 10; inactive = the rest.

Experiments:
Assay in all cases: NCI-60 one-dose screen, 48 h (100 = growth as untreated, 0 = no growth, -100 = all killed)
Conditions in all cases: 10 µM unless noted
SR leukemia = test system: SR leukemia
RPMI-8226 leukemia = test system: RPMI-8226 leukemia
OVCAR-8 ovarian = test system: OVCAR-8 ovarian
OVCAR-5 ovarian = test system: OVCAR-5 ovarian
OVCAR-4 ovarian = test system: OVCAR-4 ovarian
SK-OV-3 ovarian = test system: SK-OV-3 ovarian
IGROV1 ovarian = test system: IGROV1 ovarian
OVCAR-3 ovarian = test system: OVCAR-3 ovarian
HS 578T breast = test system: HS 578T breast
NCI/ADR-RES ovarian = test system: NCI/ADR-RES ovarian
T-47D breast = test system: T-47D breast
BT-549 breast = test system: BT-549 breast
MDA-MB-435 melanoma = test system: MDA-MB-435 melanoma
MCF7 breast = test system: MCF7 breast
HCT-116 colon = test system: HCT-116 colon
HCC-2998 colon = test system: HCC-2998 colon
KM12 colon = test system: KM12 colon
SW-620 colon = test system: SW-620 colon

| Structure (SMILES) | growth (SR leukemia) | growth (RPMI-8226 leukemia) | growth (OVCAR-8 ovarian) | growth (OVCAR-5 ovarian) [%] | growth (OVCAR-4 ovarian) | growth (SK-OV-3 ovarian) [%] | growth (IGROV1 ovarian) [%] | growth (OVCAR-3 ovarian) | growth (HS 578T breast) | growth (NCI/ADR-RES ovarian) | growth (T-47D breast) [%] | growth (BT-549 breast) [%] | growth (MDA-MB-435 melanoma) | growth (MCF7 breast) | growth (HCT-116 colon) | growth (HCC-2998 colon) [%] | growth (KM12 colon) [%] | growth (SW-620 colon) |
| --- | --- | --- | --- | --- | --- | --- | --- | --- | --- | --- | --- | --- | --- | --- | --- | --- | --- | --- |
| CC1=C2[C@@H](CC1)[C@]1(C)O[C@@](C(C)C)(C[C@H]1OC(=O)CO)[C@H]2OC(=O)CCCc1ccccc1 | 76.1% | 22.7% | 35.4% | 100 | 80% | 105 | 62.8 | 61.3% | -4.02% (active) | 44.8% | 25.3 | 53.3 | 78.7% | 82.4% | 68.7% | 84 | 60.9 |  |
| CN1CCN(CC(=O)N(C)c2ccc(N=C(c3ccccc3)c3c(O)[nH]c4ccc([N+](=O)[O-])cc34)cc2)CC1 | 19.4% | 82.7% | 79.6% | 122 | 57.7% | 14.4 | 49.3 | 73.6% | 18.2% | 90.8% | 89.7 | 64.4 | 23.5% | 21.9% |  | 78.7 | 13.1 | 48.4% |
| C#C[C@]1(O)CC[C@H]2[C@@H]3CC=C4c5sc(-c6cccc(C)c6)nc5CC[C@]4(C)[C@H]3CC[C@@]21C | 38.6% | -6.87% (active) | 89.9% | 73.8 | 81.2% | 88.9 | 68.8 | 89.2% | 40.8% | 80.9% | 78.6 | 71.5 | 82.8% | 34.9% |  | 72.5 | 54.3 | 84.8% |
| COC1=C(OC)C(=O)C(CCCCCCCCCCO)=C(C)C1=O | 24% | 76% | 49.4% | 103 | -13.7% (active) | 82.7 | 57.7 | 69% | 92.6% | 29.2% | 19.3 | 87.4 | -51% (active) | 30.2% | 52.9% |  | 67.5 | 103% |
| CCN1C(=O)N(CC)C2C1NN=c1s/c(=C\c3ccccc3)c(=O)n12 (stereo not drawn) | 14.8% | 11.6% | -9.95% (active) | 30.2 | 48.1% | 33.5 | 19.8 | -7.69% (active) | 16.8% | 2.31% (active) | 70.8 | 13.2 | -24.8% (active) | 16.2% | 9.74% (active) | 16.2 | 12.2 |  |
| CC/C(=C(/c1ccc(Cl)cc1)c1ccc(OCCCN(C)C)cc1)c1ccc(OC)cc1 | -40.6% (active) | -41.3% (active) | 74.3% | 73.5 | 86.6% | 102 | 63.4 | 68.8% | 84.8% | 82.9% | 51.1 | 86.1 | 64.7% | 9.13% (active) |  | 16.8 | 31.7 | 4.55% (active) |
| C#CCOC(=O)C(N)CSSCC(N)C(=O)O (stereo not drawn) | 96.1% | 103% | 111% | 84.4 | 95.9% | 109 | 99.5 | 112% | 107% | 101% | 100 | 104 | 89.1% | 99.5% |  | 101 | 108 | 85% |
| C=C(C)Cn1c(SCC(=O)c2cccs2)nc2sc3c(c2c1=O)CCCC3 | 44% | 50.7% | 49% | 71.2 | 73.4% | 79.1 | 55.1 | 64.5% | 65.3% | 43.9% | 58.7 | 81.2 | 56% | 46.7% |  | 76.1 | 42.9 | 38.6% |
| COC(=O)c1ccc(-n2cc(CCCOS(=O)(=O)c3ccc(F)cc3)nn2)cc1 | 87.4% | 97.3% | 96.2% | 98.6 | 94.4% | 102 | 102 | 107% | 93.6% | 106% | 97.9 | 101 | 97.3% | 92.1% |  | 110 | 100 | 100% |
